High-throughput results from PubChem BioAssay.
NS1 function inh = blocks influenza NS1 protein function | Potency, µM (highest dose often 46.1 µM), without a hit: at the top dose activity, positive = more growth | actives 0.4% (n = 270,000) | AID 2326; calls by dose curve; further: potency means the concentration at half of the fitted maximal effect; actives are rising curves; nearly all actives have a fitted effect of over 50% in size
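Compounds were scored for reversing the slow growth caused by influenza A NS1 in S. cerevisiae, measured by optical density at 600 nm. Assay medium contained 2% galactose at pH 6.0; NS1-free yeast of the same strain were the positive control.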
Shiga toxin inh = blocks Shiga toxin action in Vero cells. Vero cells, Shiga toxin protein synthesis inhibition reporter. inhibition, % at 38.7 µM. actives 9.2% (n = 290,000). AID 2315; in the data active means inhibition mostly above about 28%, no sharp cut-off; inactive means mostly below about 43%; further: 0% is about no effect
Pf growth 96h = inhibits malaria parasite growth, 96 h; P. falciparum luciferase reporter growth, 96 h; Potency, µM (doses to about 28.7 µM), without a hit: at the highest dose activity change, negative = inhibition, actives largely listed as inhibitors; actives 6.9% (n = 320,000); further: potency means the concentration at half of the fitted maximal effect; on the % scale 0 is the no-effect control and ±100 the full control effect
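Cell-based qHTS: luciferase-tagged P. falciparum in erythrocytes (2% hematocrit, 0.05% parasitemia final) incubated with compounds for 96 hours, 37 C, 5% CO2; luciferase detection reagent then added and luminescence measured.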
Pf growth 48h = inhibits P. falciparum growth in the first generation, 48 h. Potency, µM (top dose mostly 28.7 µM), for inactives: at the top dose activity change, negative = inhibition, hits mostly inhibitors. AID 504832. actives 5.9% (n = 310,000). P. falciparum luciferase growth in erythrocytes, 48 h; further: potency means the concentration at half of the fitted maximal effect; on the % scale 0 is the no-effect control and ±100 the full control effect
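Here the parasites carry a stable luciferase gene and grow inside erythrocytes in Albumax-based RPMI medium with compound for one erythrocytic cycle. Activity is scored as loss of luminescent signal.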
Cycloheximide cs = affects cycloheximide protein synthesis inhibition readout, counter-screen | cell reporter, cycloheximide protein synthesis inhibition counterscreen | max response, % | actives 12% (n = 300,000) | AID 2314; in the data active means max response mostly above about 13%, no sharp cut-off; inactive means mostly below about 14%; further: read at 38.3 µM for the half of the compounds with a filed dose; 0% is about no effect
Active calls of the source: *; i = inactive; ? = inconclusive; . = not tested or not shown; [ ] = remark or other dose. This is a sample that favours compounds with a hit; in the whole collection about 21% have one here. Unless noted, the call rests on the fitted dose curve; in most records, active means well fitted inhibition curve with a large enough effect; inconclusive means small, poorly fitted or top-dose-only effect, or another doubt; inactive means no such curve, though single readings can be large or run the other way.

SMILES | NS1 function inh | Shiga toxin inh | Pf growth 96h | Pf growth 48h | Cycloheximide cs
COc1cccc2cc(C(C)=O)c(=O)oc12 | -10% | -15 | 14% | 14% | 2
Cn1cc(CN2CCC(N3CCNC(=O)CC3)CC2)c(-c2ccccc2F)n1 | 2% | -7 | -7% | 15% | -1
CC(C)(C)c1ccc(-c2noc(CCC(N)=O)n2)cc1 | -10% | 72* | . | 13% | 35*
CCN1CCN(Cc2ccc(NC(=O)c3cc(NC(=O)c4nccnc4N)cc(OC)c3)cc2C(F)(F)F)CC1 | -34% | 15 | 1.5µM* | 1.7µM* | 9
Cc1ccc(S(=O)(=O)N2CCC(=O)N([C@H](COCc3ccc(C(F)(F)F)cc3)Cc3ccccc3)CC2)cc1 | . | i | . | . | 9
O=C(c1ccc2c(c1)OCCCO2)c1cccs1 | -60% | 44* | 44% | 435% | 31*
CCC(=O)Nc1cccc(C(=O)/C=C/c2ccc(F)cc2)c1 | -62% | 26 | ? | ? | 17*
Cc1nc2c(=O)n(C)c(=O)[nH]c2n1Cc1ccccc1 | 5% | 20 | -4% | 24% | 37*
O=C(c1cnc(-c2ccccc2)s1)c1ccc(Cl)cc1Cl | -20% | 10 | -22% | ? | 12
S=C(NCCc1ccccc1)N1CCN(C(c2ccccc2)c2ccccc2)CC1 | 17% | 13 | ? | 9.3µM* | 2
CCN(CC)C(=S)SCC(=O)c1c(C)[nH]c2ccccc12 | -5% | 22 | ? | -14% | 15*
CCOC(=O)C1CCN(CC(=O)Nc2c(C(=O)OC)[nH]c3ccccc23)CC1 | -6% | -2 | -8% | . | -3
COc1ccc(Cl)cc1-c1nc(-c2ccc(NC(=O)c3cccs3)cc2)no1 | -6% | 34* | 22% | 0% | 85*
CC(C)Oc1ccc(CSc2ncn[nH]2)cc1 | -4% | 51* | 59% | 63% | 32*
CC(=O)Nc1cccc(C(=O)N/N=C/c2cccnc2)c1 | 1% | 22 | -18% | 10% | 2
CCn1c(SCC(=O)Nc2nc(-c3ccc(C)cc3)cs2)nnc1-c1ccccc1 | 0% | 4 | . | . | -1
CCCCNc1ncnc2c1cnn2-c1ccc(Cl)cc1 | -10% | 72* | 128% | 45% | 51*
O=C(CCNC(=O)c1ccccc1)Nc1cccnc1 | . | 14 | 2% | 14% | -3
CCSc1cc(C)nc2c(-c3ccccc3)c(C)nn12 | -2% | -2 | ? | . | 10
Nc1[nH]ncc1N=Nc1ccc(Cl)cc1 | -62% | 98* | 82% | . | 55*
Cn1c(SCC(=O)N2c3ccccc3Sc3ccc(Cl)cc32)nnc1-c1ccco1 | -39% | -2 | 1.5µM* | 9.3µM* | 1
COc1ccc(Cl)cc1NC(=O)C1COc2ccccc2O1 (stereo unspecified) | . | 45* | -7% | 6% | 38*
COc1ccc(C(=O)Nc2ccccc2C(=O)Nc2ccc(C(=O)O)cc2)cc1 | -3% | 35 | -80% | 39% | 11*
Cc1ccc(-n2nc3c(=O)n(CCCC(=O)NCCN4CCN(C)CC4)nc(C)c3c2C)cc1 | 5% | -3 | 12µM* | ? | -2
COc1cccc(CNc2nccs2)c1O | 9% | . | 7% | 73% | 24*
SMILES | NS1 function inh | Shiga toxin inh | Pf growth 96h | Pf growth 48h | Cycloheximide cs
CC12CCC3C(CC=C4CC(O)CCC43C)C1C/C(=C\c1ccccc1F)C2=O (stereo unspecified) | 9% | -19 | 5.9µM* | ? | -5
NC(=O)[C@@H]1CCCN1C(=O)c1ccc2nc(Cc3ccccc3F)oc2c1 | 7% | 16 | -26% | 11% | 8
Cc1ccccc1CCNC(=O)c1cc(C2CC2)nc2c1cnn2C(C)C | . | . | 13µM* | 12µM* | .
COc1ccccc1C(=O)NC(=O)COC(=O)c1ccc(NC(=O)CC#N)cc1 | . | . | -8% | 3% | .
Cc1onc(-c2ccccc2Cl)c1C(=O)NC1CCS(=O)(=O)C1 (stereo unspecified) | 7% | 18 | 12µM* | . | -5
COc1ccc(N2CCN(C(=O)NCc3ccc(OC)c(Cl)c3)CC2)cc1 | . | -4 | 15% | ? | 1
Cc1ccc(S(=O)(=O)N(C)c2ccc(OCC(=O)NCC3(N(C)C)CCCCC3)cc2)cc1 | . | . | 9.3µM* | 9.3µM* | .
COc1cc(OC)c2c(C)cc(=O)oc2c1C(CCN1CCCC(C)C1)c1ccc(N(C)C)cc1 (stereo unspecified) | . | 5 | . | . | -5
Fc1cc(Br)ccc1NC(=S)NCCc1ccccc1 | -111% | 139* | 74% | 65% | 46*
C[C@H](NC(=O)c1ccccc1Cl)C(=O)OCc1cn2cc(Cl)ccc2n1 | . | . | 2% | 2% | .
O=C(c1ccc(Br)cc1)N1CCC(C(=O)N2CCN(c3ccccc3)CC2)CC1 | -7% | -7 | ? | ? | -6
Cc1ccc(N/C=C2\C(=O)C3(C)CCC2C3(C)C)cc1C (stereo unspecified) | . | 27 | ? | -8% | 21*
CC(C)(C)NC(=O)NC(=O)CN1c2cccc3cccc(c23)S1(=O)=O | 1% | -11 | 13% | 11% | -3
CCC(=O)c1ccc(OCC(=O)O)cc1 | 4% | 35 | ? | 6% | -3
COc1cccc(C(=O)CN2CCN(S(=O)(=O)c3cccc([N+](=O)[O-])c3)CC2)c1 | 0% | -4 | 0.41µM* | -2% | 2
CCCCC(CC)C(=O)Nc1ncc([N+](=O)[O-])s1 (stereo unspecified) | 6% | -6 | 6% | 15% | -4
CCC(=O)Nc1cccc(-c2nc3ccc(C)cc3o2)c1 | -111% | 125* | -16% | 159% | 52*
CNc1ccccc1C(C)(C)c1cc(-c2cc(C)cc(C)c2)no1 | 3% | -8 | 9.3µM* | ? | -7
CCOC(=O)CC(=O)CSc1ccc2nnc(-c3ccccc3)n2n1 | ? | -10 | ? | 3.7µM* | -4
O=C(OCCN1CCOCC1)c1cccc(F)c1 | 4% | 36 | ? | 337% | 6
O=C(c1ccco1)N1CCN(c2ncnc3c(-c4ccccc4)nsc23)CC1 | -37% | 48 | . | 73% | 17
CCCCNC(=O)Nc1ccccc1C(=O)Nc1ccc(OC)cc1 | -10% | -10 | 306% | . | 0
COc1ccc(NC(=O)CN(c2cc(C)cc(C)c2)S(=O)(=O)c2c(C)noc2C)cc1OC | -118% | -8 | 12µM* | ? | 0
C(=N\Nc1nncc2ccccc12)/c1ccccn1 | -126% | 57* | ? | 0.83µM* | 33*
CC(=O)C1=C(C)Nc2ncnn2C1c1cccc(O)c1 (stereo unspecified) | 10% | -2 | ? | 1% | -1
CCNc1ccc(Br)cc(C(=O)/C=C/c2ccc3c(c2)OCO3)c1=O | 14% | 15 | ? | 17% | 13
